Source: PubChem BioAssay
Hits are enriched below; roughly 4.1% of the tested compounds scored in any of these assays.
AMA1-RON2 inh: disrupts binding of P. falciparum AMA1 to RON2 | AlphaScreen AMA1-biotinylated RON2 peptide binding | Potency, µM (highest dose often 58.2 µM), inactives show at the highest dose activity change, negative = inhibition, most hits filed as inhibitors | 360,000 tested, 0.2% active | AID 720542;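 further: 0% = vehicle wells and -100% = peptide control; nearly all actives have a fitted effect of over 45% in size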
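AMA1 (3D7) with his tag at 25 nM final met compounds first, then biotinylated RON2 peptide at 25 nM; detection used donor plus acceptor beads, 10 µg/mL apiece, read by AlphaScreen after 30 min at room temperature.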
AmpC inh detg: AmpC beta-lactamase inhibition with detergent present; P00811; AmpC hydrolysis of nitrocefin, absorbance 480 nm, 0.01% Triton; Potency, µM (top dose mostly 114 µM), for inactives: at the top dose activity change, negative = inhibition, usual class: inhibitors; 370,000 tested, 0.041% active; AID 485294;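 further: 0% = no-compound wells and -100% = no-enzyme wells; nearly all actives have a fitted effect of over 25% in size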
Target sequence (P00811 whole entry, looked up): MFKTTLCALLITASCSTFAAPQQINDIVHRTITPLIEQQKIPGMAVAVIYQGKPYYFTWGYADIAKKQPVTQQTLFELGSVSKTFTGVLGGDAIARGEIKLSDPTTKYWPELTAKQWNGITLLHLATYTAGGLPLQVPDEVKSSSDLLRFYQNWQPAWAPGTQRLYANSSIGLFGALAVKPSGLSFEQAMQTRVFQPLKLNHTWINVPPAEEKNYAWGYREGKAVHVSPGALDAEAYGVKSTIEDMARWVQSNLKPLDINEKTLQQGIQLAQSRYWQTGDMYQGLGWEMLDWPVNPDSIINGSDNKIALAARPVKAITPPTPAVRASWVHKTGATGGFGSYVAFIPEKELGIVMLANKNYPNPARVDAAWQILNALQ
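20 mM phosphate pH 7.0 + 0.01% (detergent screen) or 0.0001% Triton X-100; 5.3 nM AmpC reagent; cpd preinc 15 min RT; nitrocefin (800 uM stock) to start; A480 q20 s × 4 min; Activity was normalised to no-enzyme and no-compound control wells.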
AmpC inh no detg: blocks E. coli AmpC beta-lactamase in detergent-free assay | 330,000 tested, 0.52% active | AID 485341 | AmpC nitrocefin hydrolysis, absorbance 480 nm, 0.0001% Triton | Potency, µM (titrated, usually from 57.1 µM), for inactives: at the highest dose activity change, negative = inhibition, hits mostly inhibitors | P00811;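 further: plate controls were no compound for no effect and no enzyme for full effect; nearly all actives have a fitted effect of over 20% in size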
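20 mM phosphate pH 7.0 + 0.01% (detergent screen) or 0.0001% Triton X-100; 5.3 nM AmpC reagent; cpd preinc 15 min RT; nitrocefin (800 uM stock) to start; A480 q20 s × 4 min; Activity was normalised to no-enzyme and no-compound control wells.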
FMDV antiviral: foot and mouth disease virus antiviral activity; FMDV antiviral cell-based qHTS; Potency, µM (doses to about 57.9 µM), inactives show top-dose activity change, negative = inhibition, most hits filed as inhibitors; 410,000 tested, 1.2% active; AID 1159524; calls by dose curve; tested in HEK293T cells; further: read-out not given here; nearly all actives have a fitted effect of over 45% in size
Sm TGR inh: blocks Schistosoma mansoni thioredoxin glutathione reductase | Q962Y6 | purified TGR, DTNB reduction, TNB absorbance 405 nm | Potency, µM (series often up to 114 µM), for inactives: at the highest dose activity change, negative = inhibition, hits mostly inhibitors | 360,000 tested, 3% active | AID 485364; further: nearly all actives have a fitted effect of over 60% in size
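Kinetic colorimetric format: TGR-catalysed, NADPH-driven DTNB reduction monitored via TNB absorbance. Enzyme dispensed at 20 nM; compound exposure 15 min at room temperature before reaction start.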
Numbers without * were called inactive; ? = inconclusive; . = no result given; [ ] = remark or other dose. Unless noted, the call rests on the fitted dose curve; in most records, active means well fitted curve in the direction sought with a large enough effect; inconclusive means small, poorly fitted or top-dose-only effect, or another doubt; inactive means no such curve, though single readings can be large; an effect the other way counts as inactive or inconclusive. Unless noted, on the % scale 0 is the no-effect control and ±100 the full control effect; potency means the concentration at half of the fitted maximal effect.

SMILES	AMA1-RON2 inh	AmpC inh detg	AmpC inh no detg	FMDV antiviral	Sm TGR inh
COCCn1c(-c2ccco2)csc1=Nc1cccnc1	-20.2%	-6.1%	-7.7%	-21.2%	?
COc1ccc(C(c2nnnn2C2CCCC2)N2CCc3ccccc3C2)cc1OC (centres undefined)	-19.5%	-10.3%	112.1%	-5.3%	?
CCc1ccc(-c2cc(C)no2)cc1S(=O)(=O)N1CCN(C(=O)c2ccco2)CC1	-4.0%	-1.3%	136.7%	-13.8%	44.7µM*
COCC1CCCN(c2nc(CN3CCN(C(=O)c4ccco4)CC3)nc3ccccc23)C1 (centres undefined)	.	.	.	3.5%	.
COc1ccc(CCn2c(=O)c3cccnc3n(CC(=O)Nc3ccc(C)c(F)c3)c2=O)cc1OC	.	20.0%	.	-1.5%	2.2%
O=C1c2ccccc2C(=O)C1Cc1cccc2ccccc12	17.8%	1.2%	-39.3%	36.7%	56.2µM*
O=C(Nc1ccc(S(=O)(=O)N2CCCC2)cc1)c1ccc([N+](=O)[O-])o1	-10.7%	.	-20.0%	?	.
CC(C)Cn1c(N)c(C(=O)COC(=O)/C=C/c2cccs2)c(=O)n(C)c1=O	-4.7%	-3.7%	9.7%	17.8µM*	-9.9%
Cc1[nH]c2ccccc2c1SCC(=O)N1CCC(C)CC1	-4.1%	-1.0%	-8.9%	20.6%	16.8%
O=c1cc(CN2CCCc3ccccc32)nc2sccn12	8.8%	0.9%	-18.3%	-3.9%	28.2µM*
Cc1cc(C)nc(SC2CC(=O)N(c3ccc(Cl)cc3)C2=O)n1 (centres undefined)	5.4%	4.8%	46.2%	-25.3%	?
Cc1ccc(C#N)c(SCc2nnc(-c3ccc(Cl)cc3)o2)n1	-10.5%	-4.7%	-16.1%	20µM*	4.8%
CCc1ccccc1NC(=O)N1CC(C)Sc2ccccc21 (centres undefined)	.	3.6%	.	0.9%	4.2%
CC1=NN(c2ccc(C)c(C)c2)C(=O)/C1=C\C=C\c1ccc([N+](=O)[O-])o1	-16.0%	-0.2%	-37.6%	12.6µM*	0.0%
COc1ccccc1NC1=C(Cl)C(=O)N(c2ccccc2)C1=O	-16.9%	-5.2%	-12.7%	-13.5%	-6.1%
CC(C)CCOc1ccc(Cn2c(=O)sc3ccccc32)cc1	.	22.2%	.	-1.8%	-0.9%
S=C(NCc1cccnc1)Nc1cc(Cl)cc(Cl)c1	12.9%	0.0%	-36.7%	61.6%	28.2µM*
CCc1cccc(OCC(=O)Nc2ccc(S(=O)(=O)Nc3ccccn3)cc2)c1	2.5%	-5.5%	10µM*	21.8%	.
COCC1CCCN(Cc2ccc3c(c2)CN(C(=O)c2sc(C)nc2C)CCO3)C1 (centres undefined)	.	.	.	-2.0%	.
CCn1cc(C(=O)NCc2ccccc2Cl)c(=O)c2cc(S(=O)(=O)N3CCCCCC3)ccc21	.	2.4%	.	-0.8%	12.1%
N[C@H](C(=O)O)c1ccc(C(=O)O)cc1	.	.	.	6.0%	.
O=C(CCc1ccc(S(=O)(=O)NCc2ccccc2)cc1)NCc1ccco1	2.2%	?	-13.0%	6.0%	-1.7%
CCOC(=O)Cc1ccc(NC(=O)N2CCc3c(sc4c3CCCC4)C2c2ccc(F)cc2)cc1 (centres undefined)	.	1.6%	.	-7.9%	6.3%
COC(=O)C1=C(c2c(C)noc2C)C[C@@H]2CC[C@H]1N2C(=O)N1CCOCC1	7.5%	7.7%	-9.7%	-1.2%	50.1µM*
CCOC(=O)C1CCN(Cc2cc(C(C)(C)C)c(O)c(C(C)(C)C)c2)CC1	-9.9%	-2.2%	29.6%	-18.4%	11.2µM*
SMILES	AMA1-RON2 inh	AmpC inh detg	AmpC inh no detg	FMDV antiviral	Sm TGR inh
COCC1CCCN(C(=O)c2cc(COc3ccc(C(C)=O)cc3)on2)C1 (centres undefined)	4.2%	.	.	7.4%	.
Cc1cc(C)c2c(NC(=O)CCl)nn(C)c2n1	-6.5%	-0.9%	-5.6%	?	31.6µM*
CCSc1ncnc2c1oc1ccccc12	24.1%	?	-12.9%	0.0%	-20.4%
Cc1ccnc(NC(=O)CCC(=O)c2cccs2)c1	-1.5%	-1.4%	-25.8%	14.1µM*	?
Cc1ccc(/C(C#N)=C\c2ccc(N3CCOCC3)o2)cc1	-8.4%	0.6%	83.2%	.	3.16µM*
FC(F)(F)c1ccccc1C1C2=C(Nc3ncnn31)c1ccccc1CCC2 (centres undefined)	.	2.9%	3.1%	.	-35.4%
O=C(CSc1nnc2scc(-c3ccc(Cl)cc3)n12)Nc1ccccc1F	.	2.8%	.	-25.5%	2.0%
COc1ccccc1C1CN(Cc2cn(C)nc2C)Cc2ccccc2O1 (centres undefined)	.	.	.	-11.1%	.
CC(C)(C)NS(=O)(=O)c1ccc(CCC(=O)NCc2ccco2)cc1	1.1%	?	-1.0%	28.5%	35.5µM*
O=C(CCS(=O)(=O)c1ccc(Br)cc1)Nc1ccc2c(c1)OCO2	13.9%	-2.3%	-13.0%	43.3%	39.8µM*
Cc1ccccc1N=CC1=C(O)c2ccccc2C1=O	-18.8%	0.2%	-14.5%	8.91µM*	.
O=C(c1ccco1)[C@@H]1[C@@H]2C(=O)N(c3ccc(F)cc3)C(=O)[C@@H]2C2c3ccccc3C=CN21 (some centres undefined)	.	-10.6%	-4.4%	.	22.4µM*
CC(=O)/C(N=Nc1ccc2c(c1)OCCO2)=C(\C)O	-3.7%	10.6%	-13.2%	1.26µM*	4.0%
COCCn1c(-c2cccs2)csc1=Nc1cccnc1	-5.0%	3.6%	-33.9%	22.4µM*	-25.3%
O=C1NC(=O)C(Cc2ccccc2F)(C2CCN(Cc3cccn3-c3cccnc3)CC2)N1 (centres undefined)	.	.	.	-8.8%	.
CC(C)CCNC(=O)C1CCN(S(=O)(=O)c2ccc3c(c2)CC(C)N3C(=O)C2CCC2)CC1 (centres undefined)	-1.9%	-3.6%	76.0%	-22.3%	-12.0%
CCc1cccc(-n2c(=O)c3cccnc3n2CC(=O)Nc2ccc(OC)c(Cl)c2)c1	.	3.8%	.	-27.1%	-16.2%
O=C(N/N=C/C=C\c1ccco1)c1cccnc1	-6.7%	-9.9%	-4.3%	22.6%	25.1µM*
COc1cc2c(cc1OC)CN(c1ccc([N+](=O)[O-])cc1Cl)CC2	-10.3%[11.6 µM]	-5.1%	56.8%	?	-16.9%
COc1ccccc1/C=C\C(=O)O	.	.	.	-10.1%	.
N#Cc1cc(-c2ccccc2)nc(Oc2ccccc2)n1	27.0%	-10.4%	3.0%	?	-10.9%
Cc1ccc(C(=O)c2oc3ccccc3c2NC(=O)c2cc(=O)c3cc(C)ccc3o2)cc1	.	4.5%	.	-0.7%	1.5%
c1ccc(-c2noc(-c3ccco3)n2)nc1	39.6%	-18.8%	-11.3%	-13.2%	1.3%
COc1ccc(Cl)cc1NC(=O)CN1C(=O)CCS(=O)(=O)c2ccccc21	0.4%	?	-5.5%	6.9%	50.1µM*
CC(C)C1Oc2ccccc2N(CC(=O)N(Cc2ccncc2)Cc2ccco2)C1=O (centres undefined)	-9.1%	-2.3%	114.5%	-13.0%	31.6µM*
COC(=O)c1cc(=O)n(Cc2cccs2)c(=Nc2ccccc2)s1	-11.7%	4.2%	-11.0%	?	7.8%
CCOc1ccccc1NC(=O)c1cc(CC(C)C)oc1C	6.7%	4.1%	0.316µM*	-0.9%	-29.3%
